In all, about 5,500 compounds went through this assay and about 2,000 (36%) were called active. Another 18% or so got no clear call; they are omitted. No stated cut-off is given here; in the data, active means normalized growth mostly below about 0.91 (no sharp cut-off); inconclusive means no clear call, values can overlap the other calls; inactive means mostly above about 0.92. The list shows a part of the results.
Test: chemical genetic growth profiling, strain panel (AID 1159580);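 further: tested at 20 µM; growth read once vehicle control cultures reached saturation at 30 °C; 1 = growth at the plate median or of vehicle wells; lower values mean less growth of the strain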
Conditions: growth OD

Measured: normalized growth

C[C@@H]1C(=O)OC2[C@H](O)C34[C@@H]5OC(=O)[C@@]3(O[C@@H]3OC(=O)[C@H](O)[C@@]34[C@H](C(C)(C)C)[C@H]5O)[C@]21O (some centres undefined)
inactive: S. cerevisiae deletion strains, locus YJR066W, strain TOR1, hits give low values 0.958 | S. cerevisiae deletion strains, locus YKL009W, strain mrt4, hits give low values 1.02 | S. cerevisiae deletion strains, locus YKL068W, hits give low values 1 | S. cerevisiae deletion strains, locus YKL085W, strain MDH1 (second series), hits give low values 1.01 | S. cerevisiae deletion strains, locus YKL085W, strain MDH1, hits give low values 1.01 | S. cerevisiae deletion strains, locus YKL160W, strain elf1, hits give low values 0.981 | S. cerevisiae deletion strains, locus YKL190W, strain CNB1, hits give low values 0.993 | S. cerevisiae deletion strains, locus YKR001C, strain vps1, hits give low values 1.02 | S. cerevisiae deletion strains, locus YKR026C, strain gcn3, hits give low values 0.977 | S. cerevisiae deletion strains, locus YKR091W, strain srl3, hits give low values 0.955 | S. cerevisiae deletion strains, locus YLL001W, strain dnm1, hits give low values 0.987 | S. cerevisiae deletion strains, locus YLL026W, hits give low values 0.984 | S. cerevisiae deletion strains, locus YLL041C, strain sdh2, hits give low values 0.971 | S. cerevisiae deletion strains, locus YLR027C, strain aat2, hits give low values 0.973 | S. cerevisiae deletion strains, locus YLR039C, strain RIC1, hits give low values 1 | S. cerevisiae deletion strains, locus YLR058C, strain SHM2, hits give low values 1 | S. cerevisiae deletion strains, locus YLR102C, strain apc9, hits give low values 1.01 | S. cerevisiae deletion strains, locus YLR113W, strain HOG1, hits give low values 0.997 | S. cerevisiae deletion strains, locus YLR221C, strain rsa3, hits give low values 0.978 | S. cerevisiae deletion strains, locus YLR258W, strain gsy2, hits give low values 0.978 | S. cerevisiae deletion strains, locus YLR262C, strain YPT6 (second series), hits give low values 0.964 | S. cerevisiae deletion strains, locus YLR262C, strain YPT6, hits give low values 1.01 | S. cerevisiae deletion strains, locus YLR268W, strain sec22, hits give low values 1.02 | S. cerevisiae deletion strains, locus YLR320W, strain mms22, hits give low values 0.98 | S. cerevisiae deletion strains, locus YLR330W, strain CHS5, hits give low values 1.01 | S. cerevisiae deletion strains, locus YLR342W, strain FKS1 (second series), hits give low values 1.01 | S. cerevisiae deletion strains, locus YLR342W, strain FKS1, hits give low values 0.982 | S. cerevisiae deletion strains, locus YLR357W, strain rsc2, hits give low values 0.932 | S. cerevisiae deletion strains, locus YLR370C, strain arc18, hits give low values 0.97 | S. cerevisiae deletion strains, locus YLR371W, strain rom2, hits give low values 1.02 | S. cerevisiae deletion strains, locus YLR384C, strain iki3, hits give low values 0.981 | S. cerevisiae deletion strains, locus YLR418C, strain cdc73, hits give low values 1.02 | S. cerevisiae deletion strains, locus YML016C, strain PPZ1, hits give low values 1.01 | S. cerevisiae deletion strains, locus YML032C, strain rad52, hits give low values 1 | S. cerevisiae deletion strains, locus YML120C, strain ndi1, hits give low values 0.975 | S. cerevisiae deletion strains, locus YML124C, strain tub3, hits give low values 1.02 | S. cerevisiae deletion strains, locus YMR058W, strain fet3, hits give low values 0.966 | S. cerevisiae deletion strains, locus YMR078C, strain ctf18, hits give low values 1.02 | S. cerevisiae deletion strains, locus YMR125W, strain sto1, hits give low values 0.941 | S. cerevisiae deletion strains, locus YMR129W, hits give low values 0.959 | S. cerevisiae deletion strains, locus YMR205C, strain PFK2, hits give low values 0.984 | S. cerevisiae deletion strains, locus YMR223W, strain ubp8, hits give low values 1.03 | S. cerevisiae deletion strains, locus YMR231W, strain pep5, hits give low values 0.984 | S. cerevisiae deletion strains, locus YMR263W, strain SAP30, hits give low values 1 | S. cerevisiae deletion strains, locus YMR307W, strain GAS1, hits give low values 0.979 | S. cerevisiae deletion strains, locus YNL067W, strain RPL9B, hits give low values 0.995 | S. cerevisiae deletion strains, locus YNL071W, strain lat1, hits give low values 0.974 | S. cerevisiae deletion strains, locus YNL183C, strain NPR1, hits give low values 0.973 | S. cerevisiae deletion strains, locus YNL209W, strain ssb2, hits give low values 0.971 | S. cerevisiae deletion strains, locus YNL233W, strain BNI4, hits give low values 1 | S. cerevisiae deletion strains, locus YNL248C, strain rpa49, hits give low values 0.961 | S. cerevisiae deletion strains, locus YNL250W, strain rad50, hits give low values 1.02 | S. cerevisiae deletion strains, locus YNL271C, strain bni1, hits give low values 1.01 | S. cerevisiae deletion strains, locus YNL298W, strain CLA4, hits give low values 1.02 | S. cerevisiae deletion strains, locus YNL307C, strain MCK1, hits give low values 1.03 | S. cerevisiae deletion strains, locus YNL322C, strain KRE1 (second series), hits give low values 0.963 | S. cerevisiae deletion strains, locus YNL322C, strain KRE1, hits give low values 1 | S. cerevisiae deletion strains, locus YNR049C, strain mso1, hits give low values 0.95 | S. cerevisiae deletion strains, locus YNR052C, strain pop2, hits give low values 1.01 | S. cerevisiae deletion strains, locus YOL012C, strain htz1 1.18 | S. cerevisiae deletion strains, locus YOL147C, strain pex11, hits give low values 1.02 | S. cerevisiae deletion strains, locus YOR001W, strain rrp6, hits give low values 0.972 | S. cerevisiae deletion strains, locus YOR061W, strain CKA2, hits give low values 1 | S. cerevisiae deletion strains, locus YOR069W, strain VPS5, hits give low values 0.997 | S. cerevisiae deletion strains, locus YOR070C, strain gyp1, hits give low values 0.988 | S. cerevisiae deletion strains, locus YOR080W, strain dia2, hits give low values 0.951 | S. cerevisiae deletion strains, locus YOR083W, strain WHI5, hits give low values 0.988 | S. cerevisiae deletion strains, locus YOR106W, strain vam3, hits give low values 0.978 | S. cerevisiae deletion strains, locus YOR136W, strain idh2, hits give low values 1.01 | S. cerevisiae deletion strains, locus YOR144C, strain elg1, hits give low values 1.01 | S. cerevisiae deletion strains, locus YOR184W, strain ser1, hits give low values 1.03 | S. cerevisiae deletion strains, locus YOR231W, strain MKK1, hits give low values 1.02 | S. cerevisiae deletion strains, locus YOR265W, strain rbl2, hits give low values 0.977 | S. cerevisiae deletion strains, locus YOR270C, strain vph1, hits give low values 0.935 | S. cerevisiae deletion strains, locus YOR290C, strain snf2, hits give low values 0.953 | S. cerevisiae deletion strains, locus YOR316C, strain cot1, hits give low values 1.02 | S. cerevisiae deletion strains, locus YPL051W, strain arl3, hits give low values 0.985 | S. cerevisiae deletion strains, locus YPL055C, strain LGE1, hits give low values 0.998 | S. cerevisiae deletion strains, locus YPL078C, strain atp4, hits give low values 0.984 | S. cerevisiae deletion strains, locus YPL106C, strain sse1, hits give low values 0.944 | S. cerevisiae deletion strains, locus YPL240C, strain hsp82, hits give low values 0.979 | S. cerevisiae deletion strains, locus YPL241C, strain CIN2, hits give low values 0.99 | S. cerevisiae deletion strains, locus YPL256C, strain CLN2, hits give low values 1.06 | S. cerevisiae deletion strains, locus YPR119W, strain clb2, hits give low values 1.01 | S. cerevisiae deletion strains, locus YPR141C, strain kar3, hits give low values 1.01 | S. cerevisiae deletion strains, locus YPR163C, strain tif3, hits give low values 1.02 | S. cerevisiae deletion strains, locus YPR167C, strain met16, hits give low values 1.02 | S. cerevisiae deletion strains, strain wtn01, hits give low values 1.04 | S. cerevisiae strains, strain wild type, hits give low values 0.983

Reference: PubChem BioAssay AID1159580 (chemical genetic matrix, 2015)
